# Assay results as given in PubChem BioAssay (NCATS).
# Records with an inconclusive call do not appear. Where a call stands in place of a potency, no number is given. Unmarked numbers belong to inactive results. Active and inactive are the calls of the source. Calls follow the shape of the dose curve; as a rule, active = well fitted curve in the direction sought with a large enough effect; inconclusive = small, poorly fitted or top-dose-only effect, or another doubt; inactive = no such curve, though single readings can be large; an effect the other way counts as inactive or inconclusive.
# Columns and labels:
# [1] = system: JEG-3; experiment: Primary qHTS to identify gynecologic anti-cancer compounds using libraries of approved drugs and bioactive compounds (AID 1345084); conditions: Gynecologic cancer cell panel viability, ATPlite luminescence, 48 h; series mostly up to 57.5 µM; also: nearly all actives have a fitted effect of over 55% in size
# Method in brief: (§1)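 Five-concentration response, 48 h; readout is ATP-driven luciferase luminescence.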
# [2] = system: Tov-21-G; experiment: as above; conditions: Gynecologic cancer cell panel viability, ATPlite luminescence, 48 h; series mostly up to 57.5 µM
# Method in brief: as §1
# [3] = qHTS assay to identify inhibitors of the type 1 interferon - major histocompatibility complex class I in skeletal muscle: Counter screen cell viability and HiBit confirmation (AID 1347412); conditions: iHSKM muscle cells + IFN-b, HiBiT or CellTiter-Glo, 24 h; for activity change, negative = inhibition: at 45.9 µM (top of the series); as to all read-outs here: nearly all actives have a fitted effect of over 60% in size
# Method in brief: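 HLA-B*08:01–HiBiT knock-in immortalized human myoblasts (C25cl48) stimulated with 4.0 ng/ml human IFN-beta and dosed with compound in a 12-point 1:3 titration (top final 46 uM). After 24 hrs at 37 C, HiBiT lytic luminescence or CellTiter Glo ATP read out.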
# [4] = system: Tov112D; experiment: Primary qHTS to identify gynecologic anti-cancer compounds using libraries of approved drugs and bioactive compounds (AID 1345084); conditions: Gynecologic cancer cell panel viability, ATPlite luminescence, 48 h; series mostly up to 57.5 µM; also: nearly all actives have a fitted effect of over 55% in size
# Method in brief: as §1
# [5] = system: SKOV3; experiment: as above; conditions: Gynecologic cancer cell panel viability, ATPlite luminescence, 48 h; series mostly up to 57.5 µM
# Method in brief: as §1
# [6] = system: OV90; experiment: as above; conditions: Gynecologic cancer cell panel viability, ATPlite luminescence, 48 h; series mostly up to 57.5 µM
# Method in brief: as §1
# [7] = system: PA-1; experiment: as above; conditions: Gynecologic cancer cell panel viability, ATPlite luminescence, 48 h; series mostly up to 57.5 µM
# Method in brief: as §1
# Potency is read from the fitted curve at half-maximal effect.
compound,measurement,setting,value
COc1cccc(Nc2ncnn3ccc(CN4CC[C@@H](N)[C@H](O)C4)c23)c1,Potency,[1],inactive
same,Potency,[2],5.62 µM (active)
same,Potency,[3]; HiBiT,6.25 µM (active)
COc1cc2ncnc(Nc3cccc(O)c3)c2cc1OC,Potency,[1],inactive
same,Potency,[2],15.8 µM (active)
same,Potency,[4],inactive
Cc1cccc2c1NC(=O)C2(c1ccc(O)cc1)c1ccc(O)cc1,Potency,[1],inactive
same,Potency,[5],inactive
O=S(=O)(NCC1CC1)c1ccc(Nc2nccc(N3CCCc4cc(O)ccc43)n2)cc1,Potency,[6],inactive
same,Potency,[7],10 µM (active)
Cc1ncc(CCCN(C)C)cc1Nc1ncc2c(n1)-c1ccc(C(F)(F)F)cc1NC(=S)C2,Potency,[1],inactive
same,Potency,[2],inactive
c1cc(Nc2cc(C3CC3)[nH]n2)nc(Nc2ccc3nc[nH]c3c2)n1,Potency,[1],inactive
same,Potency,[7],3.98 µM (active)
same,Potency,[4],1.12 µM (active)
same,Potency,[3]; HiBiT,1.4 µM (active)
same,"activity change, negative = inhibition",[3]; Viability,24.1%
COc1ccc(-c2cnc3ccc(NCc4ccc(S(N)(=O)=O)cc4)nn23)cc1OC,Potency,[1],inactive
same,Potency,[2],inactive
same,Potency,[4],inactive
O=C(Nc1ccc(S(=O)(=O)C(F)(F)F)cc1)C1=CCN(c2ncccc2C(F)(F)F)CC1,Potency,[1],inactive
same,Potency,[2],inactive
N#Cc1ccc(-c2cnc3[nH]cc(NC(=O)c4cccnc4)c3c2)cc1,Potency,[1],inactive
same,Potency,[4],inactive
C#CCN(Cc1cc2c(=O)n(C)c(CN3CCN(C)CC3)nc2cc1Cl)c1ccc(C(=O)NCc2cccnc2)cc1,Potency,[6],inactive
O=C(/C=C\n1cnc(-c2cc(C(F)(F)F)cc(C(F)(F)F)c2)n1)N1CC(F)(F)C1,Potency,[6],inactive
same,Potency,[7],1.41 µM (active)
CC(O)c1cc(C(=O)N[C@@H](C)Cn2ccc(-c3ccc(C#N)c(Cl)c3)n2)n[nH]1 (some centres undefined),Potency,[6],inactive
Cc1ccc(C(=O)N(CCCN)C(c2oc3cc(Cl)ccc3c(=O)c2Cc2ccccc2)C(C)C)cc1 (centres undefined),Potency,[6],inactive
CC1(C)C2CC(OC3OC(COC4OCC(O)(CO)C4O)C(O)C(O)C3O)C1(C)CC2O (centres undefined),Potency,[6],inactive
Cc1ccc(C(=O)N(CCCN)C(c2nc3cc(Cl)ccc3c(=O)n2Cc2ccccc2)C(C)C)cc1 (centres undefined),Potency,[6],inactive
Cn1nnc(-c2ccc(-c3ccc(N4C[C@H](COP(=O)(O)O)OC4=O)cc3F)cn2)n1,Potency,[6],20 µM (active)
O=C(c1ccc(/C=C/c2n[nH]c3ccccc23)cc1)N1CCNCC1,Potency,[6],8.91 µM (active)
same,Potency,[7],8.91 µM (active)
Cc1ccc(S(=O)(=O)n2ccc(-c3c(-c4ccc(Cl)cc4)noc3C)n2)cc1,Potency,[6],inactive
same,Potency,[7],inactive
CN(C)C/C=C/C(=O)Nc1cc2c(Nc3ccc(F)c(Cl)c3)ncnc2cc1OC1CCOC1 (centres undefined),Potency,[1],inactive
same,Potency,[2],5.62 µM (active)
NC(=O)Nc1cc(-c2cccc(F)c2)sc1C(=O)NC1CCCNC1 (centres undefined),Potency,[6],5.62 µM (active)
O=C(NOCC(O)CO)c1ccc(F)c(F)c1Nc1ccc(I)cc1F (centres undefined),Potency,[1],inactive
same,Potency,[5],inactive
same,Potency,[4],inactive
COc1cc2c(cc1OC)[C@@H]1[C@H](O)[C@@H](OC)C=C3CCN(C2)[C@H]31,Potency,[1],inactive
same,Potency,[5],inactive
CC[C@H](C)[C@H](NC(=O)[C@H]([C@@H](C)CC)N(C)C(C)=O)C(=O)N[C@H](C(=O)N[C@@H](CC(C)C)C(=O)[C@@]1(C)CO1)[C@@H](C)O,Potency,[1],inactive
same,Potency,[4],0.1 µM (active)
COc1cc2nc(N3CCCC3)nc(NCCCCCN3CCCC3)c2cc1OC,Potency,[6],25.1 µM (active)
same,Potency,[7],6.31 µM (active)
same,Potency,[5],12.6 µM (active)
C[C@H]1Oc2cc(cnc2N)-c2c(nn(C)c2C#N)CN(C)C(=O)c2ccc(F)cc21,Potency,[1],inactive
same,Potency,[4],inactive
same,"activity change, negative = inhibition",[3]; HiBiT,-24.3%
same,"activity change, negative = inhibition",[3]; Viability,-27.7%
CC(C)(C)Nc1nc2cc(Cl)c(Cl)cc2nc1S(C)(=O)=O,Potency,[1],15.8 µM (active)
same,Potency,[5],20 µM (active)
same,Potency,[2],28.2 µM (active)
CS(=O)(=O)NCC1CCC(Nc2nc3c(s2)CCSc2ccccc2-3)CC1 (centres undefined),Potency,[1],inactive
same,Potency,[2],inactive
same,Potency,[4],inactive
